PubChem BioAssay
Activity calls are given as the source filed them.

Columns and labels:
[1] = small molecules captured by biotinylated probe aFSTL3 – biochemical, small-molecule microarray, fluorescence 635/667, stem cell growth factor project, primary screen (AID 1064); details: higher = more signal;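 note: measures binding of the biotinylated anti-FSTL3 antibody to printed compounds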
[2] = binders from COS7 lysate, DM2A8 probe, primary screen, torsin A project, cell lysate, small-molecule microarray, fluorescence 635/667 (AID 1065); details: higher = more signal, COS7 lysate expressing mutant human TOR1A
[3] = small molecules captured by biotinylated probe aFGF2 – biochemical, small-molecule microarray, fluorescence 635/667, stem cell growth factor project, primary screen (AID 1067); details: higher = more signal;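 note: measures binding of biotinylated aFGF2 protein to printed compounds on slides; z-score merges feature fluorescence and signal-to-noise across triplicate slides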
[4] = small molecules captured by biotinylated probe aFGF10 – biochemical, small-molecule microarray, fluorescence 635/667, stem cell growth factor project, primary screen (AID 1071); details: higher = more signal;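 note: score merges 667 nm spot intensity and signal to noise from triplicate slides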
[5] = target: Neurogenic locus notch homolog protein 2 (Homo sapiens) (UniProt Q04721); experiment: small molecules binding Notch2 protein – biochemical, small-molecule microarray, 635 nm fluorescence, stem cell growth factors, primary screen (AID 1073); details: higher = more signal
[6] = target: Pro-neuregulin-1, membrane-bound isoform (Homo sapiens) (UniProt Q02297); experiment: small molecules binding neuregulin-1 protein – biochemical, small-molecule microarray, fluorescence 635/667, psychiatric disease protein project, primary screen (AID 1075); details: NRG1 binding, 635 nm fluorescence, higher = more signal;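 note: score combines 667 nm spot fluorescence with signal to noise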
[7] = tested on: Neuregulin-1 EGF-like domain; experiment: small molecules binding NRG1 EGF domain – biochemical, small-molecule microarray, 635 nm fluorescence, primary screen (AID 1081); details: higher = more signal;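 note: binding of the protein to compounds printed on small-molecule microarray slides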
[8] = FRG1 expression reporter modulators in myotubes – cell-based, C2C12 myotubes, firefly/Renilla luciferase, luminescence, FRG1 inhibition for FSHD, primary screen (AID 1084); details: FRG1 promoter luciferase, higher = more signal, called active from +8 up or from −8 down
[9] = small molecules captured by biotinylated probe aFST – biochemical, small-molecule microarray, fluorescence 635/667, stem cell growth factor project, primary screen (AID 1086); details: higher = more signal;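 note: score merges 667 nm fluorescence with signal-to-noise of each printed compound spot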
[10] = binders of probe aHhip on microarray, primary screen, stem cell growth factor project, biochemical, small-molecule microarray, fluorescence 635/667 (AID 1087); details: higher = more signal;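 note: score merges spot fluorescence at 667nm with spot signal to noise ratio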
[11] = tested on: PRMT1 (protein arginine N-methyltransferase 1); experiment: small molecules binding arginine methyltransferase PRMT1 – biochemical, small-molecule microarray, 635 nm fluorescence, primary screen (AID 1088); details: higher = more signal;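 note: binding of Prmt1 protein to compounds spotted on small-molecule microarray slides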
[12] = growth effects on S. cerevisiae YJM789 – YJM789 clinical isolate, OD600, 24 h, basal, primary screen (AID 1089); details: higher = more signal, called active from +8 up or from −8 down;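 note: growth of clinical yeast isolate S. cerevisiae YJM 789 seeded 1000 cells per well; test concentration not given here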
[13] = S. pombe growth modifiers, basal conditions – strain 972, OD600, 24 h, no modulator, primary screen (AID 1090);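 note: basal condition with compound alone and no growth modifier present; test concentration not given here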; details: S. pombe 972 growth, higher = more signal, called active from +8 up or from −8 down
[14] = budding yeast growth modifiers under rapamycin – strain BY4716, OD600, 96 h, primary screen (AID 1091); note: test concentration not given here; details: S. cerevisiae BY4716 + rapamycin, higher = more signal, called active from +8 up or from −8 down
[15] = target: Torsin-1A-interacting protein 2 (Homo sapiens) (UniProt Q8NFQ8); experiment: small molecules binding lysate-expressed LULL1 – cell lysate, human LULL1 lysate, 635/667 nm fluorescence, primary screen (AID 1092); details: small-molecule microarray, hLULL1 lysate binding, 635 nm fluorescence; higher = more signal;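 note: probe is lysate of COS7 cells overexpressing human LULL1; score merges per-feature 667 nm fluorescence with signal-to-noise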
[16] = optical density change of DRC41 E. coli – strain DRC41, OD650, 24 h, E. coli filamentation project, primary screen (AID 1093);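 note: MC1000 strain lacking acrAB efflux and sulA so SOS filamentation is blocked; test concentration not given here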; details: E. coli DRC41 growth, higher = more signal, called active from +8 up or from −8 down
[17] = probe aLefty2 binding to arrayed compounds – biochemical, biotinylated probe, 635/667 nm fluorescence, primary screen (AID 1094); details: small-molecule microarray, higher = more signal;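 note: score merges spot fluorescence near 667 nm with spot signal-to-noise ratio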
[18] = tested on: Noggin (protein binding on small-molecule microarray); experiment: small molecules binding Noggin protein – biochemical, 635/667 nm fluorescence, primary screen (AID 1095); details: 635 nm fluorescence, higher = more signal;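 note: score merges 667 nm feature fluorescence with signal to noise over triplicate slides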
[19] = target: Neurogenic locus notch homolog protein 3 (Homo sapiens) (UniProt Q9UM47); experiment: small molecules binding NOTCH3 protein – biochemical, 635/667 nm fluorescence, primary screen (AID 1096); details: small-molecule microarray, 635 nm fluorescence, higher = more signal
[20] = probe aEGFR binding to arrayed compounds – biochemical, biotinylated probe, 635/667 nm fluorescence, primary screen (AID 1097); details: small-molecule microarray, higher = more signal;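 note: probe is a biotinylated anti-EGFR antibody binding compounds printed on slides; score combines fluorescence near 667 nm and signal to noise of each spot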

Neurogenic locus notch homolog protein 2 (Homo sapiens), sequence (Q04721 whole entry, looked up, canonical isoform): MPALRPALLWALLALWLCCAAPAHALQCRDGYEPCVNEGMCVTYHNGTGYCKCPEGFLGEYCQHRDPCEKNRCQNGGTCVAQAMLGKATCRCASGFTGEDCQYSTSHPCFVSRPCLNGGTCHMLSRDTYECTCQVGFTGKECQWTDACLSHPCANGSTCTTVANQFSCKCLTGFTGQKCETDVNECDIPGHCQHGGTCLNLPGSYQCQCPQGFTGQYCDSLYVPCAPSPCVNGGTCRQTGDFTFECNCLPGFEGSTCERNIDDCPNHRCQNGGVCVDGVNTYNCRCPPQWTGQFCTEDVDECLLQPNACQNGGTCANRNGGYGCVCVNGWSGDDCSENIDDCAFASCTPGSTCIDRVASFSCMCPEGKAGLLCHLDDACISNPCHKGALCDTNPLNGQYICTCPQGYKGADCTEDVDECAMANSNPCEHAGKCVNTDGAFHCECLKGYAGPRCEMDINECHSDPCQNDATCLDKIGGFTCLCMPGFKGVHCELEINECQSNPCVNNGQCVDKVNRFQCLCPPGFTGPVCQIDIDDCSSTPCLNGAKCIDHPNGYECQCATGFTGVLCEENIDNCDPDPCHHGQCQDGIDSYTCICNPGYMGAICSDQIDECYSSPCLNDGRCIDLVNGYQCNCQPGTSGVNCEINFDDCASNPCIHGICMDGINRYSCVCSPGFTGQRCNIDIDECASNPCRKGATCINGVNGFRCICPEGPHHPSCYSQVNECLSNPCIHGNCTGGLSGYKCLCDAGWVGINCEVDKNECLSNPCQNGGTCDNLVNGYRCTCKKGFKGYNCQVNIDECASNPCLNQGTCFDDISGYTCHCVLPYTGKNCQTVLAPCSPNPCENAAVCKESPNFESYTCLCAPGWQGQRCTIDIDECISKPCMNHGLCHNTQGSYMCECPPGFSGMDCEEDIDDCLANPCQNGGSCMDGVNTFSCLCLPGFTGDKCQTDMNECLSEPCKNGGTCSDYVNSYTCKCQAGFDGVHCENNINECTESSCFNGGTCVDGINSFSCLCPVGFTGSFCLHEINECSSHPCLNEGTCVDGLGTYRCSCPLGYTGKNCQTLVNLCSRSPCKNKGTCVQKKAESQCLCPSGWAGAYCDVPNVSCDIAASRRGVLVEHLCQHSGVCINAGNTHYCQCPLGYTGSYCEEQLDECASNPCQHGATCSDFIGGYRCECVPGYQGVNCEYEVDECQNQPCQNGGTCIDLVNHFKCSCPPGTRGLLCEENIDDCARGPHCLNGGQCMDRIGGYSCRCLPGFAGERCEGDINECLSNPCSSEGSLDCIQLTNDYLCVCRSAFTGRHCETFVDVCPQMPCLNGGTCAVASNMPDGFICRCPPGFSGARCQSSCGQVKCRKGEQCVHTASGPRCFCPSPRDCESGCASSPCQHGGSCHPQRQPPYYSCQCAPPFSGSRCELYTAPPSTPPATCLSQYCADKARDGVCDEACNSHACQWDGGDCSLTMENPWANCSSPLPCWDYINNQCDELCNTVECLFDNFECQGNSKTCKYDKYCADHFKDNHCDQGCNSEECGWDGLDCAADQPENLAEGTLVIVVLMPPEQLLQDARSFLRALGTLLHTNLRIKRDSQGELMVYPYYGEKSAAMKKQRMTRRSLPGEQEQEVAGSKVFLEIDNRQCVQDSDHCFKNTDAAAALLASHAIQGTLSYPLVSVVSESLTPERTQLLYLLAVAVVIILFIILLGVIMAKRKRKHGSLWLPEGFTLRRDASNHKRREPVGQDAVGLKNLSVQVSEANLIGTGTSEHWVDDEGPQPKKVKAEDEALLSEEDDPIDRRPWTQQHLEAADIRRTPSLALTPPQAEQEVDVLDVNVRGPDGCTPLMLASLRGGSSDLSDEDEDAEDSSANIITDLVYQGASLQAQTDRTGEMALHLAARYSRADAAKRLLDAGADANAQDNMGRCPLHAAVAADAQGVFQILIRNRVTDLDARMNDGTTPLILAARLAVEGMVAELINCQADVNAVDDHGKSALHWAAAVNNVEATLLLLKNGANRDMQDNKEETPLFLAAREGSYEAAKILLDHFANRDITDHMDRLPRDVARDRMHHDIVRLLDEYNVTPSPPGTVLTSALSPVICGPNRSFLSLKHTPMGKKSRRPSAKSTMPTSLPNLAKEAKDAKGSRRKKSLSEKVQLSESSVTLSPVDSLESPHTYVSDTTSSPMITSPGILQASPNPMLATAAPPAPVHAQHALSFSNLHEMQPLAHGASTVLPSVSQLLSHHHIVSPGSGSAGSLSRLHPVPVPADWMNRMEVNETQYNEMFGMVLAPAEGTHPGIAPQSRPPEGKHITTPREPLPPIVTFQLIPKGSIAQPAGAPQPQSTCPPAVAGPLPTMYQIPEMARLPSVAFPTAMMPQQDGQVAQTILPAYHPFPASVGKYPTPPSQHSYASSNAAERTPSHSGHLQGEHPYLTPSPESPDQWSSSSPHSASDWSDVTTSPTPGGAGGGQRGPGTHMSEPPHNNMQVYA
Pro-neuregulin-1, membrane-bound isoform (Homo sapiens), sequence (Q02297 whole entry, looked up, the tested form may be a part, canonical isoform): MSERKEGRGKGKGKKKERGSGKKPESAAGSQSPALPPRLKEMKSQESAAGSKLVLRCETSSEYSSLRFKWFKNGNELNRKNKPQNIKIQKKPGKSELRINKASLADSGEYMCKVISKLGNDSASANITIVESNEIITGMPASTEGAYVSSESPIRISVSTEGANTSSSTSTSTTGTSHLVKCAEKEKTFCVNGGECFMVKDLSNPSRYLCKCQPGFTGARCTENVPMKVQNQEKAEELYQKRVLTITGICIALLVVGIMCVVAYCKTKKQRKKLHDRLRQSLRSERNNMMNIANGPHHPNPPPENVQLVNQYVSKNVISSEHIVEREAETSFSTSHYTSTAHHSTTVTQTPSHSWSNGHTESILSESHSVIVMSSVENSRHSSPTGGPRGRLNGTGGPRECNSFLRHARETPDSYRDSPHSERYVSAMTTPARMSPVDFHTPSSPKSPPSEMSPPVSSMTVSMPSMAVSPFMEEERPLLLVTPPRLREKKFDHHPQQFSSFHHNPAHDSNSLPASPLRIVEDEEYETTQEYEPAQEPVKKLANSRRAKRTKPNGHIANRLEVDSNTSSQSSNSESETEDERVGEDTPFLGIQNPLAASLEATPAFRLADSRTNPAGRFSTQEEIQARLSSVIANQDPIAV
Torsin-1A-interacting protein 2 (Homo sapiens), sequence (Q8NFQ8 whole entry, looked up): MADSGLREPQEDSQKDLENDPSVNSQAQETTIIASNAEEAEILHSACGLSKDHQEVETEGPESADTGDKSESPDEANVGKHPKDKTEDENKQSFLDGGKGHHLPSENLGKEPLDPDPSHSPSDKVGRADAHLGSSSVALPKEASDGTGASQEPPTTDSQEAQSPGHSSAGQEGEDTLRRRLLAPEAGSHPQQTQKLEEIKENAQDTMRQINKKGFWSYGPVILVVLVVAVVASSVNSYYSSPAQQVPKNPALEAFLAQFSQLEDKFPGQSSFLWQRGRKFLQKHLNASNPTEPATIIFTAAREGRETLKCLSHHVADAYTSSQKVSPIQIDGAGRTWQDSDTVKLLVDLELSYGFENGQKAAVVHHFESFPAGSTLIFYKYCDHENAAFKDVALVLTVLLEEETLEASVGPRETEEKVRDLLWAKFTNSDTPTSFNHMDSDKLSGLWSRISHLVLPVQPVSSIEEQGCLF

Structure (SMILES) | composite z-score [1] | composite z-score [2] | composite z-score [3] | composite z-score [4] | composite z-score [5] | composite z-score [6] | composite z-score [7] | z-score [8] | composite z-score [9] | composite z-score [10] | composite z-score [11] | z-score [12] | z-score [13] | z-score [14] | composite z-score [15] | z-score [16] | composite z-score [17] | composite z-score [18] | composite z-score [19] | composite z-score [20]
COCCOC(=O)N1C(=O)[C@@]2(c3ccccc31)[C@H](c1ccc(OCCO)cc1)N1[C@H](c3ccccc3)[C@H](c3ccccc3)OC(=O)[C@H]1[C@@H]2C(=O)N1CCc2cc(OC)c(OC)cc2C1 | -0.128 | 0.974 | 0.123 | 1.15 | 1.33 | 1.29 | 1.28 | -1.82 (inactive) | 0.799 | 0.176 | 1.53 | 1.93 (inactive) | 0.856 (inactive) | 4.71 (inactive) | 3.09 | 0.0474 (inactive) | 0.284 | 1.12 | 1.14 | 0.246
COc1ccc(NC(=O)O[C@H]2[C@H](OC(=O)c3cc4ccccc4[nH]3)[C@@H](OC(=O)c3cc4ccccc4[nH]3)[C@@H](OC)O[C@@H]2CO)cc1 | -0.147 | 0.0444 | 0.0014 | 0.528 | 0.23 | 0.765 | 0.543 | 2.22 (inactive) | 0.0417 | 0.21 | 0.496 | -1.68 (inactive) | -0.519 (inactive) | 0.611 (inactive) | 1.54 | 0.593 (inactive) | -0.007 | 0.21 | 0.475 | -0.0409
CCCC1(C(=O)OC)C=C2C(=C(c3ccccc3)C(=O)C2C)CN1 (stereo not given) | 1.43 | -0.289 | -0.0869 | -0.121 | 0.725 | 0.768 | 0.861 | 2.51 (inactive) | 0.387 | 0.154 | -0.406 | 0.283 (inactive) | 0.312 (inactive) | 0.763 (inactive) | 1.64 | -0.375 (inactive) | 0.248 | -0.533 | 0.0144 | 0.0384
C#CCN1[C@H](/C=C/C2CC2)[C@H](Cc2ccccc2)OC(=O)[C@@H]1Cc1ccccc1 | -0.413 | 0.241 | -0.144 | -0.0377 | -0.343 | 0.153 | 0.524 | -4.01 (inactive) | -0.0168 | 0.0373 | 0.663 | -0.651 (inactive) | 0.241 (inactive) | 0.79 (inactive) | 0.613 | -0.714 (inactive) | -0.102 | 0.792 | 0.0922 | -0.118
O=C1C2C=CC(C(O)c3ccc4c(c3)OCO4)N(Nc3ccc([N+](=O)[O-])cc3)C2C(=O)N1c1ccccc1 (stereo not given) | -0.407 | 0.566 | 0.0019 | 0.791 | 1.05 | 0.626 | 0.65 | -0.383 (inactive) | 0.314 | -0.134 | 0.66 | -0.664 (inactive) | 0.484 (inactive) | 1.36 (inactive) | 1.97 | -0.245 (inactive) | -0.222 | -0.0077 | 0.777 | 0.006
O=C1OCCC=C[C@H]2OC34C=CCN(CCN5CCOCC5)C(=O)[C@H]3N(CCCCCO)C(=O)[C@@H]4C12 (stereo not given in full) | -0.391 | 1.84 | -0.203 | 0.0681 | -0.419 | 1.06 | 1.42 | -0.521 (inactive) | -0.324 | -0.0994 | 1.48 | -0.776 (inactive) | -0.0455 (inactive) | -0.379 (inactive) | 3.34 | 0.444 (inactive) | -0.138 | 0.0669 | 0.193 | -0.158
COc1cc2c(cc1OC)CN(C(=O)[C@H]1[C@@H]3C(=O)O[C@@H](c4ccccc4)[C@@H](c4ccccc4)N3[C@@H](c3ccccc3OCCO)[C@]13C(=O)Nc1ccc(C#CCCO)cc13)CC2 | -0.39 | 0.282 | 0.0094 | 0.339 | 0.775 | 1.27 | 1.07 | -2.07 (inactive) | 0.369 | -0.0994 | 1.52 | 2.11 (inactive) | -0.0834 (inactive) | 3.66 (inactive) | 1.61 | -0.302 (inactive) | -0.0499 | 1.71 | 1.02 | -0.0531
CC(C)C(=C=CC[C@H](O)c1ccc(CO)o1)CCO | 0.0959 | 1.5 | -0.141 | 0.153 | -0.57 | 1.57 | 1.16 | 0.859 (inactive) | 0.164 | -0.202 | 1.52 | -0.0662 (inactive) | -0.697 (inactive) | -0.536 (inactive) | 1.51 | -0.253 (inactive) | -0.28 | 0.679 | 0.787 | -0.14
COCCOC(=O)N1C(=O)[C@@]2(c3ccccc31)[C@H](C(=O)N1CCCCCCC1)[C@H]1C(=O)O[C@H](c3ccccc3)[C@H](c3ccccc3)N1[C@@H]2c1ccc(OCCO)cc1 | 4.16 | 2.62 | 1.09 | 1.49 | 1.75 | 2.93 | 1.5 | -1.64 (inactive) | 3.82 | 3.98 | 1.54 | 1.9 (inactive) | 1.62 (inactive) | 4.28 (inactive) | 4.99 | -0.348 (inactive) | 1.98 | 2.22 | 1 | 1.38
